Results taken from article PMC7862700, “An all-to-all approach to the identification of sequence-specific readers for epigenetic DNA modifications on cytosine”.

How the values were obtained:
Experiment in all cases: DAPPL (digital affinity profiling via proximity ligation, sequencing); 10 mM Tris-HCl pH 7.5, 50 mM NaCl, 1 mM DTT, 4% glycerol, room temperature, 30 min; GST-TFs on glutathione beads, 16-mer random dsDNA library, 0.1% formaldehyde crosslink after washing; high values mean tight binding
[1] = target: T1, FEV (Homo sapiens, UniProt Q99581 1-238); conditions: protein: recombinant; tags: N-terminal GST; dsDNA, one strand shown
T1 sequence: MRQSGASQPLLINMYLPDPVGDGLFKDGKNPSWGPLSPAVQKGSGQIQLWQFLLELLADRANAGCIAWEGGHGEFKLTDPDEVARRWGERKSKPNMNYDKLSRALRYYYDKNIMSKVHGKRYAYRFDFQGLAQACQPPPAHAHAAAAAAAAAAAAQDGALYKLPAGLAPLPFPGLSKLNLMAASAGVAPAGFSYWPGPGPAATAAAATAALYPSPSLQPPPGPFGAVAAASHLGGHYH
Procedure, shortened: (§1)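 Human transcription factors were made in yeast as GST fusions, captured on glutathione beads and barcoded with DNA. With a tag-only sample included, the pool was incubated with 200 nmole of a random double-stranded 16-mer DNA library in Tris/NaCl/DTT/glycerol buffer at room temperature for 30 min, then crosslinked with 0.1% formaldehyde after washing, ligated by proximity, amplified and sequenced. For binding signal, each hexamer's read frequency for a factor is divided by its frequency for the tag-only sample.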

[2] = target: ETV5 (Homo sapiens, UniProt P41161 1-510); conditions: protein: recombinant; tags: N-terminal GST; dsDNA, one strand shown
Procedure, shortened: as §1

[3] = target: HSF1 (Homo sapiens, UniProt Q00613 1-529); conditions: protein: recombinant; tags: N-terminal GST; chain copies: 3; dsDNA, one strand shown
Procedure, shortened: as §1

[4] = target: T2, SPIC (Homo sapiens, UniProt Q8N5J4 1-248); conditions: protein: recombinant; tags: N-terminal GST; dsDNA, one strand shown
T2 sequence: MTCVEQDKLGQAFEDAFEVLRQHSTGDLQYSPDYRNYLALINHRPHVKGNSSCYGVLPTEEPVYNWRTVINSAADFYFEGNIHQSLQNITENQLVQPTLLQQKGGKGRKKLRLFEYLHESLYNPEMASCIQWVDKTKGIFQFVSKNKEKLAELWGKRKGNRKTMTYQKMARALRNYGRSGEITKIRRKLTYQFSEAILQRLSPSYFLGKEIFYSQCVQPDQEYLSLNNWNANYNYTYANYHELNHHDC
Procedure, shortened: as §1

[5] = target: ELF4 (Homo sapiens, UniProt Q99607 1-663); conditions: protein: recombinant; tags: N-terminal GST; dsDNA, one strand shown
Procedure, shortened: as §1

[6] = target: T3, ELK4 (Homo sapiens, UniProt P28324-2 1-405); conditions: protein: recombinant; tags: N-terminal GST; dsDNA, one strand shown
T3 sequence: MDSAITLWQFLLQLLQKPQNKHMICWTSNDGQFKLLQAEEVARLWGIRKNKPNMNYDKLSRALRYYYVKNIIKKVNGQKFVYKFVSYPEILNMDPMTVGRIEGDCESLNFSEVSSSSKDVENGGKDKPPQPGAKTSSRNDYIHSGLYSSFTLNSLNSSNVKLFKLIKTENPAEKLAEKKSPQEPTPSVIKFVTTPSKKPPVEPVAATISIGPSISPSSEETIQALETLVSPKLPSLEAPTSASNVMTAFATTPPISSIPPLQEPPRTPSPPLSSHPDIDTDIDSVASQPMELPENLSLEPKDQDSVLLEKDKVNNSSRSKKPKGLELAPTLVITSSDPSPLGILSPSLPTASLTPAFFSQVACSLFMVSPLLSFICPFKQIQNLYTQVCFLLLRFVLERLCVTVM
Procedure, shortened: as §1

[7] = target: T4, ETV2 (Homo sapiens, UniProt O00321 1-342); conditions: protein: recombinant; tags: N-terminal GST; dsDNA, one strand shown
T4 sequence: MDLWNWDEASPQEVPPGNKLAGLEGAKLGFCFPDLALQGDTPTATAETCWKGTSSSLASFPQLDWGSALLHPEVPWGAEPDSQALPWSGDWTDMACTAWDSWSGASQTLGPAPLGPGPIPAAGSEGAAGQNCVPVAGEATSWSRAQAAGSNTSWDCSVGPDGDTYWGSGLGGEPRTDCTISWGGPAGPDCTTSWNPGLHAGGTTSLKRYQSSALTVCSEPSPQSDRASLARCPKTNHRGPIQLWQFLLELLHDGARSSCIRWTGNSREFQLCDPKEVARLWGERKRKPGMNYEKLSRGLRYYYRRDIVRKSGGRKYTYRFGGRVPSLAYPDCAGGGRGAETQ
Procedure, shortened: as §1

[8] = target: T5, ELF3 (Homo sapiens, UniProt P78545 1-371); conditions: protein: recombinant; tags: N-terminal GST; dsDNA, one strand shown
T5 sequence: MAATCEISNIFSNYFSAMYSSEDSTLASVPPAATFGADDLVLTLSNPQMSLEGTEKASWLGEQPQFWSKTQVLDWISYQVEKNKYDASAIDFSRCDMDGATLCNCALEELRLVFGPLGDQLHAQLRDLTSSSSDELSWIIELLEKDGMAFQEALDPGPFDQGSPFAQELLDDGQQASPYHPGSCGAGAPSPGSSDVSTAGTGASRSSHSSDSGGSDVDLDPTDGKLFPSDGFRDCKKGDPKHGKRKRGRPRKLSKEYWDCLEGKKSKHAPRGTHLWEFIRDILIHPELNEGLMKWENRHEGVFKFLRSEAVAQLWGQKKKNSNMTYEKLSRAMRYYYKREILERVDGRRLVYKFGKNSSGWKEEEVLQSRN
Procedure, shortened: as §1

[9] = target: CRX (Homo sapiens, UniProt O43186 1-299); conditions: protein: recombinant; tags: N-terminal GST; dsDNA, one strand shown
Procedure, shortened: as §1

[10] = target: ETV1 (Homo sapiens, UniProt P50549 1-477); conditions: protein: recombinant; tags: N-terminal GST; dsDNA, one strand shown
Procedure, shortened: as §1

Sequence of ETV1 (P50549 whole entry): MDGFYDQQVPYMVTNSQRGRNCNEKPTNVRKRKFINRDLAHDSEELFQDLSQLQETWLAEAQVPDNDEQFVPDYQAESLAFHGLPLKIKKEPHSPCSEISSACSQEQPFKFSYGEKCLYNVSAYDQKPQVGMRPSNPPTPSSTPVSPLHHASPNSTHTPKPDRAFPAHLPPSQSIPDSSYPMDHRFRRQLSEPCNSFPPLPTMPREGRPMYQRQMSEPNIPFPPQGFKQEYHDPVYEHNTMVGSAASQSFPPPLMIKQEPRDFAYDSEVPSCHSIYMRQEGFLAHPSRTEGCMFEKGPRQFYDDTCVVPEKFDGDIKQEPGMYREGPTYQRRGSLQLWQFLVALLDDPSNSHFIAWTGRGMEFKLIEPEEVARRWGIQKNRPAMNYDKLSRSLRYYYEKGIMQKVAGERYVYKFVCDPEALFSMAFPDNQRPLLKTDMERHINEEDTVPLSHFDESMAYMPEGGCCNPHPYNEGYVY
Sequence of ELF4 (Q99607 whole entry): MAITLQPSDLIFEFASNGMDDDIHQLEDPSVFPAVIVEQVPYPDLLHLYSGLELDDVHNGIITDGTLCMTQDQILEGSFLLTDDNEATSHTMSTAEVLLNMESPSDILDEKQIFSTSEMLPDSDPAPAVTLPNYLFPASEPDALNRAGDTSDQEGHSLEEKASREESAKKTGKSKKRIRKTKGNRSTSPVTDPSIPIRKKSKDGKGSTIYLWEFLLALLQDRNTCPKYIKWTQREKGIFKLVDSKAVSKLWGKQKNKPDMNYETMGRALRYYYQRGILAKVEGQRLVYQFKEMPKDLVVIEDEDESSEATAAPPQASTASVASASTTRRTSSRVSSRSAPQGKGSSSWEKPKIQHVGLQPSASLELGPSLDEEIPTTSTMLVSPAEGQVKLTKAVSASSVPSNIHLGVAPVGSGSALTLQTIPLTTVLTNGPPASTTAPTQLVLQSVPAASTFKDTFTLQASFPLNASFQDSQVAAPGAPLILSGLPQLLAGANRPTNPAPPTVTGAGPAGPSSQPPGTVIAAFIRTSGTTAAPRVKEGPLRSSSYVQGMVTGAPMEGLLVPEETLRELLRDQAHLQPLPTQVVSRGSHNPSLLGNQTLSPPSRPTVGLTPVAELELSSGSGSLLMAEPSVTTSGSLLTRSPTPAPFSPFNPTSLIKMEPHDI
Sequence of ETV5 (P41161 whole entry): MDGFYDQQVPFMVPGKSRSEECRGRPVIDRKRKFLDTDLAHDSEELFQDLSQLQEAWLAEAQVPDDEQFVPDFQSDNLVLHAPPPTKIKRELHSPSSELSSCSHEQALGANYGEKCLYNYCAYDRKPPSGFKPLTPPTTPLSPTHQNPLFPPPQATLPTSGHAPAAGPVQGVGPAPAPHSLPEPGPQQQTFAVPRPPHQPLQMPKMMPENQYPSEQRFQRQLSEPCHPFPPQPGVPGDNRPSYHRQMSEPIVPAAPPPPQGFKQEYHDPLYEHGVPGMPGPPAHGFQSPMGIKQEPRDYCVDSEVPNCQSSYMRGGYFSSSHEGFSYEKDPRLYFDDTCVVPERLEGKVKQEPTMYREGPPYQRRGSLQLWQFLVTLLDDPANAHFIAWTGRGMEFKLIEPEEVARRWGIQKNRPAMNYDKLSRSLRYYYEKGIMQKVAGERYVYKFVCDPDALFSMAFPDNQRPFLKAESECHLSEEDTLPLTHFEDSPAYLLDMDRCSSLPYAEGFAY
Sequence of HSF1 (Q00613 whole entry): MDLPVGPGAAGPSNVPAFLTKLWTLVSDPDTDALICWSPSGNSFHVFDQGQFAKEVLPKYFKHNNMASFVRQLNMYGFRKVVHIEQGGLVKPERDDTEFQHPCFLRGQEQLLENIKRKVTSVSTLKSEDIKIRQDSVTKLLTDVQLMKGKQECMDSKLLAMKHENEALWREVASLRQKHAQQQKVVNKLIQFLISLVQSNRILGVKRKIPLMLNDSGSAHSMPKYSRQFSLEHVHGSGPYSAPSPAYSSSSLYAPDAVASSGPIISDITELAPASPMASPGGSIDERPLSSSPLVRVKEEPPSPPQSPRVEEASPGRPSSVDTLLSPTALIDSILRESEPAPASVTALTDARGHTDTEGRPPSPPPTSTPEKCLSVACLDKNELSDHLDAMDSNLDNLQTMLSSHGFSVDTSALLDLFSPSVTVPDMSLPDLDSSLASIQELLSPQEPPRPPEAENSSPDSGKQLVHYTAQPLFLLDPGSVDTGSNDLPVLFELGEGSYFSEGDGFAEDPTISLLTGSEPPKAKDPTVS
Sequence of CRX (O43186 whole entry): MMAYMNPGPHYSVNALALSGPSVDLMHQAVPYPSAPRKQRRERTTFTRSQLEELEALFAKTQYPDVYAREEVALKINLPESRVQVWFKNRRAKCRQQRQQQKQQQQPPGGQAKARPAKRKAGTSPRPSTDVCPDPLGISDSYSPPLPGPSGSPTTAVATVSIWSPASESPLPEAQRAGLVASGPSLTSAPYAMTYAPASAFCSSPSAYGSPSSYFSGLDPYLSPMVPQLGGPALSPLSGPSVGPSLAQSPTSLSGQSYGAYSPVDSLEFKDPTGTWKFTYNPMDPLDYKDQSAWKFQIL

## TTTCAT
[1]
  binding signal: 1.12 fold enrichment (6-mer frequency, TF over GST control)
[2]
  binding signal: 1.09 fold enrichment (6-mer frequency, TF over GST control)
[3]
  binding signal: 1.13 fold enrichment (6-mer frequency, TF over GST control)
[4]
  binding signal: 1.11 fold enrichment (6-mer frequency, TF over GST control)
[5]
  binding signal: 1.2 fold enrichment (6-mer frequency, TF over GST control)
[6]
  binding signal: 1.19 fold enrichment (6-mer frequency, TF over GST control)
[7]
  binding signal: 1.1 fold enrichment (6-mer frequency, TF over GST control)
[8]
  binding signal: 1.11 fold enrichment (6-mer frequency, TF over GST control)
[9]
  binding signal: 1.18 fold enrichment (6-mer frequency, TF over GST control)
[10]
  binding signal: 1.16 fold enrichment (6-mer frequency, TF over GST control)
